Compound activity from PubChem.
A selection follows.
aSyn 5UTR act = Activators via SNCA 5'UTR binding, MLPCN. alpha-synuclein 5'UTR reporter, activators screen. hit rate 7.1% among 300,000. activity score, % (tested at 7.5 µM), hits read low; in the data active = activity score below about -60%
Hits are given with their value.

For O=C(NCC(O)c1ccccc1)c1ccccc1 (stereo unspecified) the results were aSyn 5UTR act -80.
Oc1ccccc1CNc1ccc2c(c1)OCCO2 was read as aSyn 5UTR act -71.8.
O=C(NC(=S)Nc1ccc(Br)cn1)c1cccs1 was read as aSyn 5UTR act -172.5.
Cc1ncsc1C(=O)Nc1nc2c(s1)CCCC2 was read as aSyn 5UTR act -158.6.
Screening COC(=O)c1ccc(/C=N/Nc2nc3ccccc3[nH]2)cc1 returned aSyn 5UTR act -175.9.
Screening Cc1ccc(NC(=O)Nc2ccc(F)cc2)nc1 returned aSyn 5UTR act -108.
O=C(Nc1ccccc1)Nc1cccc(C(F)(F)F)c1 was read as aSyn 5UTR act -73.1.
For O=C(/C=C/c1cccc(Cl)c1)Nc1ccncc1 the results were aSyn 5UTR act -112.
COc1cc(C(=O)NC(=S)N(CCc2ccccc2)CCc2ccccc2)cc(OC)c1OC was read as aSyn 5UTR act inactive.
Screening CC1CCCN(C(=O)Nc2ccc(Br)cc2Cl)C1 (stereo unspecified) returned aSyn 5UTR act -91.
For COc1cccc(/C=C/c2ccc3cccc(O)c3n2)c1OC the results were aSyn 5UTR act -74.
COc1cc2c(cc1OC)C(c1ccccc1)N(C(=O)CCl)CC2 (stereo unspecified) was read as aSyn 5UTR act -86.
For Clc1ccsc1-c1csc(-c2cccnc2)n1 the results were aSyn 5UTR act -85.3.
CN1CCN(c2ccc(-c3ccc4ccccc4n3)cc2)CC1 was read as aSyn 5UTR act inactive.
Cn1nnnc1SCc1ccc(C(=O)Nc2ccc(Br)cc2)cc1 was read as aSyn 5UTR act -186.
`COc1ccc(-c2cc(C(=O)N3CCCCCC3)no2)cc1OC` gave aSyn 5UTR act -123.6.
For Nc1ccc(NC(=O)NC2CCCCC2)cc1[N+](=O)[O-] the results were aSyn 5UTR act -161.
Screening CCN(CC)C(=O)c1cc(-c2ccccc2OC)on1 returned aSyn 5UTR act -124.8.
Screening CC(=O)NC1=NC(=O)/C(=C/c2cc(C)n(-c3ccc(NC(C)=O)cc3)c2C)S1 returned aSyn 5UTR act -79.9.
For Cc1ccc(C(=O)CSc2ncnc3ccccc23)o1 the results were aSyn 5UTR act -121.
`O=C(Oc1ccc2ccc(O)cc2c1)c1ccccc1Cl` gave aSyn 5UTR act -128.
`OCCN1CCN(CC(O)COc2ccc(-c3ccccc3)cc2)CC1` (stereo unspecified) gave aSyn 5UTR act -126.
O=C(NC1=NCCS1)c1csc2ccccc12 was read as aSyn 5UTR act -183.0.
Nc1c(-c2ccc(Cl)cc2)cnn1-c1cccc(C(F)(F)F)c1 was read as aSyn 5UTR act -102.
`Cc1sc2ncn(/N=C/c3ccco3)c(=O)c2c1C` gave aSyn 5UTR act -67.
For CC(=O)Nc1c(C(=O)Nc2ccc3c(c2)OCO3)oc2ccccc12 the results were aSyn 5UTR act -87.6.
Nc1ccc(C(=O)Nc2cccc(N)c2)cc1 was read as aSyn 5UTR act -66.9.
Screening CCOC(=O)c1nnc2cc(-c3ccc(Br)cc3)nn2c1C returned aSyn 5UTR act -114.
`Cc1csc(NC(=O)NCC2CCCC(CNC(=O)Nc3nc(C)cs3)C2)n1` (stereo unspecified) gave aSyn 5UTR act -66.
O=C(Nc1nc(-c2ccc3c(c2)OCO3)cs1)C1CC1 was read as aSyn 5UTR act -183.8.
Screening O=C(/C=C/c1ccc2c(c1)OCO2)Nc1nc2ccc(F)cc2s1 returned aSyn 5UTR act -109.9.
For Cc1nn(-c2ccccn2)c2c1-c1nc(N)ncc1CC2 the results were aSyn 5UTR act -101.
For CCOc1ccc(NC(=O)N2CCc3ccccc3C2)cc1 the results were aSyn 5UTR act -92.
Screening O=C1CCC/C(=N/NC(=O)c2sc3ccccc3c2Cl)C1 returned aSyn 5UTR act -90.
CN(C)c1cccc(C(=O)NC2CCCCCC2)c1 was read as aSyn 5UTR act -118.1.
`COc1ccc(C(=O)Nc2cnc(NC(=O)c3cccs3)cc2C)cc1` gave aSyn 5UTR act -83.
CN(C)c1ncc(C2=C(Cl)C(=O)C(N3CCCC3)=C(Cl)C2=O)s1 was read as aSyn 5UTR act -69.9.
For CN(C)c1ccc(NC(=O)CN2CCc3ccccc3C2)cc1 the results were aSyn 5UTR act -79.
C=CCN1CCN(C(=O)CSc2ccccc2)CC1 was read as aSyn 5UTR act -103.
`Cc1cccc(N=Nc2ccc(O)c3ncccc23)c1` gave aSyn 5UTR act inactive.
CCC1CC(C(=O)Nc2ccccc2)C(=O)O1 (stereo unspecified) was read as aSyn 5UTR act -64.
`O=C(/C=C/c1cccc(F)c1)N1CCc2ccccc21` gave aSyn 5UTR act -111.3.
For Cc1ccc(O)c(C(=O)/C=C/c2ccc3c(c2)OCCCO3)c1 the results were aSyn 5UTR act -188.4.
`CN(c1ccc(C(=O)NCCSC(C)(C)C)cc1)S(C)(=O)=O` gave aSyn 5UTR act -81.
For CCCn1nnc(NC(=O)c2ccc(OC)cc2)n1 the results were aSyn 5UTR act -121.4.
Screening Cc1ccc(Oc2ccc(/C=N/O)cn2)cc1 returned aSyn 5UTR act -83.
For Nc1cc(C(=O)OCC(=O)N2CCCC2)ccc1Cl the results were aSyn 5UTR act -62.
Cc1nc2ccc(NC(=O)Cc3c(F)cccc3Cl)cc2s1 was read as aSyn 5UTR act -126.
For S=C(Nc1ccccn1)Nc1ccccc1Cl the results were aSyn 5UTR act -83.
For CN1C(=O)C(O)(c2nnc(-c3ccccc3)o2)c2ccccc21 (stereo unspecified) the results were aSyn 5UTR act -96.
For CCN(CC)C(=O)Cn1cc(C(=O)C(=O)Nc2ccc3c(c2)OCCO3)c2ccccc21 the results were aSyn 5UTR act -91.
C#CCSc1nnc(-c2ccc(OC)cc2)o1 was read as aSyn 5UTR act -266.
COC(=O)C1CCN(C(=O)c2oc3c(Cl)cc(C)cc3c2C)CC1 was read as aSyn 5UTR act -74.1.
COc1cccc(-c2nnc3sc(-c4ccccc4)nn23)c1 was read as aSyn 5UTR act -69.
`COc1ccc(CCN(C)C(=O)CCc2nnc(-c3ccccc3)o2)cc1OC` gave aSyn 5UTR act -86.
`O=C1CC(c2ccco2)CC(O)=C1C=Nc1cc(Cl)ccc1O` (stereo unspecified) gave aSyn 5UTR act -143.5.
O=C(NC(=S)Nc1cccc([N+](=O)[O-])c1)c1ccccc1 was read as aSyn 5UTR act -169.5.
Screening CC1(c2ccc([N+](=O)[O-])cc2)Nc2ccccc2S1 (stereo unspecified) returned aSyn 5UTR act -83.
For Cc1ccc(NC(=O)c2cccc3ccccc23)cc1 the results were aSyn 5UTR act -91.
O=C(NCCc1ccccc1)c1ccc2nccnc2c1 was read as aSyn 5UTR act inactive.
For Cc1nc(NCc2ccccc2)sc1C(=O)Nc1ccccc1 the results were aSyn 5UTR act -147.5.
Screening O=C(Nc1ccc2oc(-c3cccc4ccccc34)nc2c1)c1ncn[nH]1 returned aSyn 5UTR act -184.
For Cc1ccc(-c2cn(-c3ccccc3)c(SCC(N)=O)n2)cc1C the results were aSyn 5UTR act -67.
Screening c1ccc(Nc2cccc(Nc3ccccc3)c2)cc1 returned aSyn 5UTR act -86.
O=C(O)c1ccc(Nc2nc(-c3ccccc3)cs2)cc1 was read as aSyn 5UTR act -114.
Screening Cn1c(-c2ccc(F)cc2)cnc1SCC(=O)Nc1ccccc1N1CCOCC1 returned aSyn 5UTR act -193.
`CCCCC(=O)NC(c1ccccc1)c1ccc2cccnc2c1O` (stereo unspecified) gave aSyn 5UTR act inactive.
For CC1CCCC(C)N1CCCNC(=O)c1cc2c(s1)-c1ccccc1OC2 (stereo unspecified) the results were aSyn 5UTR act inactive.
